# Reference: publication PMC11006913
# Tests used:
# Test in all cases: PBM; 200 nM protein, PBS
# Conditions in all cases: dsDNA, one strand shown
# HOXB9 [1] = molecular target: HOXB9 (Homo sapiens, UniProt P17482 171-250, T197M)
# HOXC9 [2] = molecular target: HOXC9 (Homo sapiens, UniProt P31274 178-260, K195R)
# HOXC10 [3] = molecular target: HOXC10 (Homo sapiens, UniProt Q9NYD6 254-340)
# ALX4 = ALX4 (Homo sapiens, UniProt Q9H161 200-286, Q225E)
# HOXB9 [4] = molecular target: HOXB9 (Homo sapiens, UniProt P17482 171-250)
# HOXB9 (Homo sapiens, UniProt P17482 171-250), sequence (P17482 171-250): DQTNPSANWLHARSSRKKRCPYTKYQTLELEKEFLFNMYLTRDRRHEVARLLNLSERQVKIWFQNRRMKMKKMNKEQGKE
# HOXC9 [5] = molecular target: HOXC9 (Homo sapiens, UniProt P31274 178-260)
# HOXC9 (Homo sapiens, UniProt P31274 178-260), sequence (P31274 178-260): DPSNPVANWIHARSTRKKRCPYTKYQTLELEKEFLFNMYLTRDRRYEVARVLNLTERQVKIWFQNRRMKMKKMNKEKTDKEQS
# HOXD13 [6] = molecular target: HOXD13 (Homo sapiens, UniProt P35453 263-343, T313R)
# HOXD13 (Homo sapiens, UniProt P35453 263-343, T313R), sequence (P35453 263-343 T313R): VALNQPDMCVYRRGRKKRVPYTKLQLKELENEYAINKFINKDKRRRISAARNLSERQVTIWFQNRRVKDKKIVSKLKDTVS
# HOXC9 [7] = molecular target: HOXC9 (Homo sapiens, UniProt P31274 178-260, R193K)
# HOXC9 (Homo sapiens, UniProt P31274 178-260, R193K), sequence (P31274 178-260 R193K): as the sequence (P31274 178-260) above, with R16K counted along it
# HOXD13 [8] = molecular target: HOXD13 (Homo sapiens, UniProt P35453 263-343)
# HOXD13 (Homo sapiens, UniProt P35453 263-343), sequence (P35453 263-343): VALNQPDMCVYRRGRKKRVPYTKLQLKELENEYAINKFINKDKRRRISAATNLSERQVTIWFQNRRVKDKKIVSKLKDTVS
# HOXC10 [9] = molecular target: HOXC10 (Homo sapiens, UniProt Q9NYD6 254-340, K271E)
# HOXC10 (Homo sapiens, UniProt Q9NYD6 254-340, K271E), sequence (Q9NYD6 254-340 K271E): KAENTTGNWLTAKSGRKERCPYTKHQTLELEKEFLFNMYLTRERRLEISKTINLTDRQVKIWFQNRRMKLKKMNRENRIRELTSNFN
# HOXD13 [10] = molecular target: HOXD13 (Homo sapiens, UniProt P35453 263-343, T313A)
# HOXD13 (Homo sapiens, UniProt P35453 263-343, T313A), sequence (P35453 263-343 T313A): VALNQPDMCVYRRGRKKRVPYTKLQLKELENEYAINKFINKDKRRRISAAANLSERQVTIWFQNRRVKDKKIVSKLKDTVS
# HOXB9 [11] = molecular target: HOXB9 (Homo sapiens, UniProt P17482 171-250, R186Q)
# HOXB9 (Homo sapiens, UniProt P17482 171-250, R186Q), sequence (P17482 171-250 R186Q): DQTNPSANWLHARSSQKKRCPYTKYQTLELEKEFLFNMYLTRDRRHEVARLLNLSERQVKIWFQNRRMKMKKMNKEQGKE
# HOXC9 [12] = molecular target: HOXC9 (Homo sapiens, UniProt P31274 178-260, R222W)
# HOXC9 (Homo sapiens, UniProt P31274 178-260, R222W), sequence (P31274 178-260 R222W): as the sequence (P31274 178-260) above, with R45W counted along it
# HOXB6 = HOXB6 (Homo sapiens, UniProt P17509 132-218, K202E)
# HOXB6, sequence (P17509 132-218 K202E): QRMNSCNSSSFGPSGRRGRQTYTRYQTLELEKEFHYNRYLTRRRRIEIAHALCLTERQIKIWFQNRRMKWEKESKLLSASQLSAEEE
# VENTX = molecular target: T1, VENTX (Homo sapiens, UniProt O95231 78-163, R121Q)
# T1 sequence: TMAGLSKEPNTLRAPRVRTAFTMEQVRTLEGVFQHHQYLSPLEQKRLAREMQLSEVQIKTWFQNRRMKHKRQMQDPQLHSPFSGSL
# NKX2-6 = molecular target: T2, NKX2-6 (Homo sapiens, UniProt A6NCS4 118-204)
# T2 sequence: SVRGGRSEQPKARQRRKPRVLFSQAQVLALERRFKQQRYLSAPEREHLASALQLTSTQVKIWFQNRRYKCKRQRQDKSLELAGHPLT
# HOXC10 (Homo sapiens, UniProt Q9NYD6 254-340), sequence (Q9NYD6 254-340): as the sequence (Q9NYD6 254-340 K271E) above, with E18K counted along it
# HOXB9 (Homo sapiens, UniProt P17482 171-250, T197M), sequence (P17482 171-250 T197M): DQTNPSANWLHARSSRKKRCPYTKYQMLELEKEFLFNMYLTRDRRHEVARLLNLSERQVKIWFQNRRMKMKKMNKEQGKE
# HOXC9 (Homo sapiens, UniProt P31274 178-260, K195R), sequence (P31274 178-260 K195R): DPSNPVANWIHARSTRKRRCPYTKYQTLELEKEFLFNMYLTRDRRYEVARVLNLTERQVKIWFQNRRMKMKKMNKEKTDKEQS
# ALX4, sequence (Q9H161 200-286 Q225E): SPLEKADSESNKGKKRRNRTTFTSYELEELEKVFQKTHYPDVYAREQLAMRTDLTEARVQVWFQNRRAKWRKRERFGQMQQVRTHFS
sequence,measurement,setting,value
TAATAAAA,binding signal,HOXB9 [1],"10.1 upbm affinity estimate (log intensity, higher = more binding, comparable within an allelic series)"
same,binding signal,HOXC9 [2],"13.2 upbm affinity estimate (log intensity, higher = more binding, comparable within an allelic series)"
same,binding signal,HOXC10 [3],"13 upbm affinity estimate (log intensity, higher = more binding, comparable within an allelic series)"
same,binding signal,ALX4,"11.8 upbm affinity estimate (log intensity, higher = more binding, comparable within an allelic series)"
same,binding signal,HOXB9 [4],"12.6 upbm affinity estimate (log intensity, higher = more binding, comparable within an allelic series)"
same,binding signal,HOXC9 [5],"13.2 upbm affinity estimate (log intensity, higher = more binding, comparable within an allelic series)"
same,binding signal,HOXD13 [6],"11.1 upbm affinity estimate (log intensity, higher = more binding, comparable within an allelic series)"
same,binding signal,HOXC9 [7],"13.1 upbm affinity estimate (log intensity, higher = more binding, comparable within an allelic series)"
same,binding signal,HOXD13 [8],"12.1 upbm affinity estimate (log intensity, higher = more binding, comparable within an allelic series)"
same,binding signal,HOXC10 [9],"12.5 upbm affinity estimate (log intensity, higher = more binding, comparable within an allelic series)"
same,binding signal,HOXD13 [10],"12.1 upbm affinity estimate (log intensity, higher = more binding, comparable within an allelic series)"
same,binding signal,HOXB9 [11],"12.2 upbm affinity estimate (log intensity, higher = more binding, comparable within an allelic series)"
same,binding signal,HOXC9 [12],"11.7 upbm affinity estimate (log intensity, higher = more binding, comparable within an allelic series)"
ATTTATTA,binding signal,HOXB9 [1],"10.1 upbm affinity estimate (log intensity, higher = more binding, comparable within an allelic series)"
same,binding signal,HOXC9 [2],"12.7 upbm affinity estimate (log intensity, higher = more binding, comparable within an allelic series)"
same,binding signal,HOXC10 [3],"12.5 upbm affinity estimate (log intensity, higher = more binding, comparable within an allelic series)"
same,binding signal,HOXB6,"10 upbm affinity estimate (log intensity, higher = more binding, comparable within an allelic series)"
same,binding signal,HOXB9 [4],"12 upbm affinity estimate (log intensity, higher = more binding, comparable within an allelic series)"
same,binding signal,HOXC9 [5],"12.8 upbm affinity estimate (log intensity, higher = more binding, comparable within an allelic series)"
same,binding signal,HOXD13 [6],"10.9 upbm affinity estimate (log intensity, higher = more binding, comparable within an allelic series)"
same,binding signal,HOXC9 [7],"12.7 upbm affinity estimate (log intensity, higher = more binding, comparable within an allelic series)"
same,binding signal,HOXD13 [8],"12 upbm affinity estimate (log intensity, higher = more binding, comparable within an allelic series)"
same,binding signal,HOXC10 [9],"12 upbm affinity estimate (log intensity, higher = more binding, comparable within an allelic series)"
same,binding signal,HOXD13 [10],"11.8 upbm affinity estimate (log intensity, higher = more binding, comparable within an allelic series)"
same,binding signal,HOXB9 [11],"11.7 upbm affinity estimate (log intensity, higher = more binding, comparable within an allelic series)"
same,binding signal,HOXC9 [12],"11.3 upbm affinity estimate (log intensity, higher = more binding, comparable within an allelic series)"
ACGATTAT,binding signal,VENTX,"10.5 upbm affinity estimate (log intensity, higher = more binding, comparable within an allelic series)"
same,binding signal,NKX2-6,"10.7 upbm affinity estimate (log intensity, higher = more binding, comparable within an allelic series)"
AATTTTAT,binding signal,HOXB9 [1],"9.84 upbm affinity estimate (log intensity, higher = more binding, comparable within an allelic series)"
same,binding signal,HOXC9 [2],"12.6 upbm affinity estimate (log intensity, higher = more binding, comparable within an allelic series)"
same,binding signal,HOXC10 [3],"12.3 upbm affinity estimate (log intensity, higher = more binding, comparable within an allelic series)"
same,binding signal,HOXB9 [4],"11.9 upbm affinity estimate (log intensity, higher = more binding, comparable within an allelic series)"
same,binding signal,HOXC9 [5],"12.7 upbm affinity estimate (log intensity, higher = more binding, comparable within an allelic series)"
same,binding signal,HOXD13 [6],"10.7 upbm affinity estimate (log intensity, higher = more binding, comparable within an allelic series)"
same,binding signal,HOXC9 [7],"12.6 upbm affinity estimate (log intensity, higher = more binding, comparable within an allelic series)"
same,binding signal,HOXC10 [9],"11.7 upbm affinity estimate (log intensity, higher = more binding, comparable within an allelic series)"
same,binding signal,HOXB9 [11],"11.6 upbm affinity estimate (log intensity, higher = more binding, comparable within an allelic series)"
same,binding signal,HOXC9 [12],"11.2 upbm affinity estimate (log intensity, higher = more binding, comparable within an allelic series)"
GTTTATTA,binding signal,HOXB9 [1],"9.87 upbm affinity estimate (log intensity, higher = more binding, comparable within an allelic series)"
same,binding signal,HOXC9 [2],"12.6 upbm affinity estimate (log intensity, higher = more binding, comparable within an allelic series)"
same,binding signal,HOXC10 [3],"12.4 upbm affinity estimate (log intensity, higher = more binding, comparable within an allelic series)"
same,binding signal,HOXB9 [4],"11.7 upbm affinity estimate (log intensity, higher = more binding, comparable within an allelic series)"
same,binding signal,HOXC9 [5],"12.6 upbm affinity estimate (log intensity, higher = more binding, comparable within an allelic series)"
same,binding signal,HOXD13 [6],"11 upbm affinity estimate (log intensity, higher = more binding, comparable within an allelic series)"
same,binding signal,HOXC9 [7],"12.6 upbm affinity estimate (log intensity, higher = more binding, comparable within an allelic series)"
same,binding signal,HOXD13 [8],"12 upbm affinity estimate (log intensity, higher = more binding, comparable within an allelic series)"
same,binding signal,HOXC10 [9],"11.6 upbm affinity estimate (log intensity, higher = more binding, comparable within an allelic series)"
same,binding signal,HOXD13 [10],"11.8 upbm affinity estimate (log intensity, higher = more binding, comparable within an allelic series)"
same,binding signal,HOXB9 [11],"11.5 upbm affinity estimate (log intensity, higher = more binding, comparable within an allelic series)"
same,binding signal,HOXC9 [12],"11.2 upbm affinity estimate (log intensity, higher = more binding, comparable within an allelic series)"
ATAAAACA,binding signal,HOXB9 [1],"9.83 upbm affinity estimate (log intensity, higher = more binding, comparable within an allelic series)"
same,binding signal,HOXC9 [2],"12.4 upbm affinity estimate (log intensity, higher = more binding, comparable within an allelic series)"
same,binding signal,HOXC10 [3],"12.2 upbm affinity estimate (log intensity, higher = more binding, comparable within an allelic series)"
same,binding signal,HOXB9 [4],"11.8 upbm affinity estimate (log intensity, higher = more binding, comparable within an allelic series)"
same,binding signal,HOXC9 [5],"12.5 upbm affinity estimate (log intensity, higher = more binding, comparable within an allelic series)"
same,binding signal,HOXD13 [6],"10.7 upbm affinity estimate (log intensity, higher = more binding, comparable within an allelic series)"
same,binding signal,HOXC9 [7],"12.5 upbm affinity estimate (log intensity, higher = more binding, comparable within an allelic series)"
same,binding signal,HOXD13 [8],"11.9 upbm affinity estimate (log intensity, higher = more binding, comparable within an allelic series)"
same,binding signal,HOXC10 [9],"11.6 upbm affinity estimate (log intensity, higher = more binding, comparable within an allelic series)"
same,binding signal,HOXD13 [10],"11.6 upbm affinity estimate (log intensity, higher = more binding, comparable within an allelic series)"
same,binding signal,HOXB9 [11],"11.5 upbm affinity estimate (log intensity, higher = more binding, comparable within an allelic series)"
same,binding signal,HOXC9 [12],"11.1 upbm affinity estimate (log intensity, higher = more binding, comparable within an allelic series)"
CTAATAAA,binding signal,HOXB9 [1],"9.76 upbm affinity estimate (log intensity, higher = more binding, comparable within an allelic series)"
same,binding signal,HOXC9 [2],"12.5 upbm affinity estimate (log intensity, higher = more binding, comparable within an allelic series)"
same,binding signal,HOXC10 [3],"12.5 upbm affinity estimate (log intensity, higher = more binding, comparable within an allelic series)"
same,binding signal,HOXB9 [4],"11.9 upbm affinity estimate (log intensity, higher = more binding, comparable within an allelic series)"
same,binding signal,HOXC9 [5],"12.7 upbm affinity estimate (log intensity, higher = more binding, comparable within an allelic series)"
same,binding signal,HOXD13 [6],"11.2 upbm affinity estimate (log intensity, higher = more binding, comparable within an allelic series)"
same,binding signal,HOXC9 [7],"12.6 upbm affinity estimate (log intensity, higher = more binding, comparable within an allelic series)"
same,binding signal,HOXD13 [8],"12.3 upbm affinity estimate (log intensity, higher = more binding, comparable within an allelic series)"
same,binding signal,HOXC10 [9],"11.9 upbm affinity estimate (log intensity, higher = more binding, comparable within an allelic series)"
same,binding signal,HOXD13 [10],"12.1 upbm affinity estimate (log intensity, higher = more binding, comparable within an allelic series)"
same,binding signal,HOXB9 [11],"11.6 upbm affinity estimate (log intensity, higher = more binding, comparable within an allelic series)"
same,binding signal,HOXC9 [12],"11.1 upbm affinity estimate (log intensity, higher = more binding, comparable within an allelic series)"
